A number with no mark means an inactive call. Active and inactive are the calls of the source.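 How the source made its calls: active means viability at or below 21.59%, 3 SD under the median of tested compounds; inactive means the rest.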

This experiment can be described thus: viability loss in PTEN-deleted cells – cell-based, validation, diverse DP compound set (AID 999).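 Further: 100% = median luminescence of untreated cell control wells and 0% = no signal.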 Conditions: HCT116 PTEN-null viability, CellTiter-Glo, 60 h; at 10 µM; active compounds read low. In general terms: ATP-based viability assays read luminescence as a measure of living cells.
By viability is commonly meant a read-out of living cells in per cent, often relative to untreated cells. As to `CCCN1CCC[C@@H]2Cc3cn[nH]c3C[C@H]21`, the viability is 105%.

Turning to `CCN1C[C@@]2(COC)C3[C@@H](OC)[C@H]4C1[C@@]3(C1C[C@]3(O)C(OC)[C@H](O)[C@@]4(OC(C)=O)C1[C@H]3OC(=O)c1ccccc1)[C@H](OC)C[C@H]2O` (some centres undefined), the viability was 89.3%.

`CC/C(=C(\c1ccccc1)c1ccc(OCCN(C)C)cc1)c1ccccc1`: the viability was 35.9%.

`C=C(C)[C@H]1CN[C@H](C(=O)O)[C@H]1CC(=O)O`: the viability was 99.8%.

On to `CCCC[C@H]1C(=O)O[C@H](C)[C@H](NC(=O)c2cccc(NC=O)c2OC)C(=O)O[C@@H](C)[C@@H]1OC(=O)CC(C)C`, for which the viability was 93.3%.

Regarding `C[C@@H]1O[C@@H](OC2CC(O)C3(CO)C4C(CCC3(O)C2)C2(O)CCC(C3=CC(=O)OC3)C2(C)C[C@H]4O)[C@H](O)[C@H](O)[C@H]1O` (some centres undefined), the viability was 106%.

For the compound `CSC(=S)NCc1c[nH]c2ccccc12`, the viability is 91.6%.

`C[C@]12CC[C@@H](O)C[C@@H]1CC[C@@H]1[C@@H]2CC[C@]2(C)C(=O)CC[C@@H]12`: the viability was 98.8%.

Take `Nc1ccncc1`: the viability was 100%.

Take `C=CCN1CC[C@]23c4c5ccc(O)c4O[C@H]2C(=O)CC[C@@]3(O)[C@H]1C5`: the viability is 89.3%.

Consider `C[C@@H]1CC[C@H]2[C@@H](C)C(=O)O[C@@H]3OC4(C)CC[C@@H]1[C@]32OO4`, for which the viability was 71.5%.

On to `N#CC(C#N)=Cc1ccc([N+](=O)[O-])c(O)c1`, for which the viability was 108%.

With `O=C1C=CC(=O)C(Cl)=C1`, the viability is 95.1%.

Turning to `CN(C)[C@@H]1C(=O)C(C(N)=O)=C(O)[C@@]2(O)C(=O)C3=C(O)c4c(O)cccc4[C@@](C)(O)C3CC12` (some centres undefined), the viability is 97.1%.

Regarding `COC(=O)C(O)C(O)(CCC(C)C)C(=O)OC1C(OC)=CC23CCCN2CCc2cc4c(cc2C13)OCO4` (centres undefined), the viability was 26.2%.

Take `CC[C@@]1(O)C(=O)OCc2c1cc1n(c2=O)-c2cc3ccccc3nc2C1`: the viability is 24.7%.

`C[C@H]1CCC/C=C/C2C[C@H](O)C[C@H]2[C@H](O)/C=C/C(=O)O1` (some centres undefined): the viability was 58.2%.

For the compound `CC(C)(C)[C@]1(O)C[C@@H]2OC(=O)CC23C(=O)O[C@@H]2OC(=O)[C@H](O)C231` (some centres undefined), the viability is 93.3%.

On to `N#CC(C#N)=Cc1cc(O)c(O)c([N+](=O)[O-])c1`, for which the viability is 106%.

Consider `O=C1CCC[C@H]2[C@@H]3CCCN4CCC[C@H](CN12)[C@H]34`, for which the viability is 105%.

Consider `CN1C[C@H](CNC(=O)OCc2ccccc2)C[C@@H]2c3cccc4c3c(cn4C)C[C@H]21`, for which the viability is 75.3%.

In the case of `COC1=C[C@@H]2[C@@H]3Cc4ccc(OC)c(O)c4[C@]2(CCN3C)CC1=O`, the viability was 96%.

Consider `CCCCCCCCCCCCCC(=O)O[C@@H]1[C@@H](C)[C@@]2(O)[C@@H](C=C(CO)C[C@]3(O)C(=O)C(C)=C[C@@H]23)[C@@H]2C(C)(C)[C@]12OC(C)=O`, for which the viability is 53.1%.

For `OCC1CCCN2CCCCC12` (centres undefined), the viability was 106%.

In the case of `CC1=C2[C@H]3OC(=O)[C@@H](C)[C@@H]3CC[C@@]2(C)C=CC1=O`, the viability was 95.7%.

Turning to `CC(=O)O[C@H]1[C@H]2[C@@H](OC(=O)Cc3ccccc3)[C@@H](C)C[C@]2(OC(C)=O)C(=O)/C(C)=C/[C@@H]2[C@H](CC[C@@]13CO3)C2(C)C`, the viability is 68.9%.

`NCC(CC(=O)O)c1ccc(Cl)cc1` (centres undefined): the viability is 94.7%.

As to `CNc1ccc2oc(C[C@@H]3OC4(CC[C@@H]3C)O[C@H](C(C)C(=O)c3ccc[nH]3)[C@H](C)C[C@H]4C)nc2c1C(=O)O` (some centres undefined), the viability is 3.3% (active).

Regarding `COC[C@H]1OC(=O)c2coc3c2[C@@]1(C)C1=C(C3=O)C2CCC(=O)[C@@]2(C)C[C@H]1OC(C)=O` (some centres undefined), the viability was 78.4%.

On to `NCCc1c[nH]c2ccc(O)cc12`, for which the viability is 98.1%.

Turning to `O[C@H]1[C@H](O)[C@@H](O)CN2CC[C@H](O)[C@H]12`, the viability was 97.8%.

For `O=C1C=C2C=C[C@@H]3C[C@@]2(O1)[C@H]1CCCCN31`, the viability is 79.4%.

As to `N#Cc1nn(-c2c(Cl)cc(C(F)(F)F)cc2Cl)c(N)c1S(=O)C(F)(F)F` (centres undefined), the viability is 85.6%.

Turning to `CC(C)c1cc2c(c(O)c1O)[C@@]1(C(=O)O)CCCC(C)(C)[C@@H]1CC2`, the viability is 97.5%.

The values above are taken from PubChem BioAssay AID999 (SRMLSC, 2007).
